Source: PubChem (National Center for Advancing Translational Sciences (NCATS))
gsp agonist – agonists of gsp mutant (McCune-Albright syndrome); gsp mutant cells, cAMP HTRF, 30 min; Potency, µM (series often up to 76.9 µM), inactives show at the highest dose activation (cAMP increase), usual class: activators; hit rate 0.13% among 340,000; AID 624287; active means well fitted activation curve with a large enough effect; inconclusive means small, poorly fitted or top-dose-only effect, or another doubt; inactive means no such curve, though single readings can be large or run the other way; cell line not stated here;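 further: phosphodiesterase inhibitor Ro 20-1724 added with compounds to block cAMP breakdown; potency means the concentration at half of the fitted maximal effect; nearly all actives have a fitted effect of over 60% in size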
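Cells stably selected in G418 were plated at 2000/well, grown 16-24 hr, then given compounds in DMSO with the PDE inhibitor […] (300 uM solution added) for 30 min at 37C; cAMP was read by HTRF.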
CCT chaperon mod – changes cytosolic chaperonin activity; activity change, % (no concentration beside the values), hits read low; purified chaperonin ATPase assay, HTRF ADP detection, 30 min; AID 651819; hit rate 0.3% among 360,000; in the data active means activity change below about -30%; further: on the % scale 0 is the no-effect control and ±100 the full control effect
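Enzyme 40 or 20 nM (batch-dependent) in Tris pH 7.4/KCl/MgCl2/DTT; cpd 76 uM single point; ATP 10 uM; 30 min 37 °C; Transcreener ADP HTRF detection, 30 min RT; ratio 665/615.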
RXFP1 ag – activates the human relaxin receptor RXFP1; Q9HBX9; HEK293T-RXFP1 cAMP TR-FRET, 30 min; response scale: percent of porcine relaxin response, buffer zero; Potency, µM (doses to about 57.5 µM), without a hit: at the highest dose activation, hits mostly activators; hit rate 0.3% among 370,000; further: potency means the concentration at half of the fitted maximal effect; on the % scale 0 is the no-effect control and ±100 the full control effect; nearly all actives have a fitted effect of over 60% in size
Target sequence (Q9HBX9 whole entry, looked up): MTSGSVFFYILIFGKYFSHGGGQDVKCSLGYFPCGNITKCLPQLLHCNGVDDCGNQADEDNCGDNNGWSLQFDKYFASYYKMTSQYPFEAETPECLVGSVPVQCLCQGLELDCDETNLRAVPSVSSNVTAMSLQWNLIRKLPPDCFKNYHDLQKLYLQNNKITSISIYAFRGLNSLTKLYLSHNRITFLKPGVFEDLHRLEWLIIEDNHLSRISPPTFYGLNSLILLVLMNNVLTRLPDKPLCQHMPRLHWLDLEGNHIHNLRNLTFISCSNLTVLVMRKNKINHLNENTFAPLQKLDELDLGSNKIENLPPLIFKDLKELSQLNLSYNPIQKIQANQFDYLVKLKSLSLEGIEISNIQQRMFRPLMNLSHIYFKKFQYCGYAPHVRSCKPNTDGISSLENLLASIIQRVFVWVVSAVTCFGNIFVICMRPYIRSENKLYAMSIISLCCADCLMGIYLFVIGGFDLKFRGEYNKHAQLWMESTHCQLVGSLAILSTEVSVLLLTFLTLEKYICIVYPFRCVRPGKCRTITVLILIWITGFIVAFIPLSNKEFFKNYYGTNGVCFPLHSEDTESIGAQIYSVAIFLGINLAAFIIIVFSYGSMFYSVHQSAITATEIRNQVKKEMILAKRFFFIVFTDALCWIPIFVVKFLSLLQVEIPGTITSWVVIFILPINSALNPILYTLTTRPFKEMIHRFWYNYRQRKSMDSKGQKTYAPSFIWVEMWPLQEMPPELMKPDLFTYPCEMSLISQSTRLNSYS
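cAMP rise read by TR-FRET after 30 min, 37C compound exposure (up to 58 uM) in RXFP1-transfected HEK293 cells with Ro 20174 present. EC50 from Hill-equation fits, with 29 nM porcine relaxin as 100% and buffer as basal.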
gsp antagonist – antagonists of gsp mutant (McCune-Albright syndrome); gsp-mutant cells, cAMP HTRF, 30 min; Potency, µM (titrated, usually from 76.9 µM), inactives show top-dose activity change, negative = inhibition, actives largely listed as inhibitors; hit rate 0.4% among 340,000; calls by dose curve; cell line not stated here;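 further: intracellular cAMP measured with PDE inhibitor Ro 20-1724 present during compound exposure; potency means the concentration at half of the fitted maximal effect; on the % scale 0 is the no-effect control and ±100 the full control effect; nearly all actives have a fitted effect of over 65% in size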
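HTRF cAMP measurement after 30 min RT detection following 30 min, 37C compound treatment alongside […] (added as 300 uM solution) in G418-selected cells seeded at 2000/well and grown 16–24 h.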
RXFP1 antag – blocks the human relaxin receptor RXFP1 | Q9HBX9 | HEK293-RXFP1, relaxin-stimulated cAMP HTRF, 30 min; stronger effect = lower value | activity change, negative = inhibition, % at 57.5 µM | hit rate 0.59% among 350,000 | AID 1259400;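 active means activity change of -60% or lower, but not beyond a set lower limit; inconclusive means change between -60% and -40%, or beyond the set limit; inactive means change above -40%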; further: on the % scale 0 is the no-effect control and ±100 the full control effect
MmCpn inh – inhibitors of Methanococcus maripaludis chaperonin TRiC (MmCpn); purified Mm-Cpn ATPase, ADP Transcreener TR-FRET; Potency, µM (top dose mostly 76.9 µM), without a hit: top-dose activity, negative = inhibition, actives largely listed as inhibitors; hit rate 0.031% among 330,000; AID 504842; further: potency means the concentration at half of the fitted maximal effect; on the % scale 0 is the no-effect control and ±100 the full control effect; nearly all actives have a fitted effect of over 80% in size
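ATP (10 uM final) was added to archaeal chaperonin (25 nM final) after 10 min exposure to test compound at 37°C; after 30 min further incubation, ADP was detected by competitive TR-FRET.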
The depositor's hits bear a star; ? = inconclusive; nt = no result shown; [ ] = another dose, or the depositor's remark. Compounds with a hit are over-represented: about 1.2% of the library has one in this group of screens. Unless noted, the call rests on the fitted dose curve; in most records, active means well fitted curve in the direction sought with a large enough effect; inconclusive means small, poorly fitted or top-dose-only effect, or another doubt; inactive means no such curve, though single readings can be large; an effect the other way counts as inactive or inconclusive.

SMILES	gsp agonist	CCT chaperon mod	RXFP1 ag	gsp antagonist	RXFP1 antag	MmCpn inh
COC(=O)c1ccc(-n2c(CCC(=O)O)ccc2-c2ccc(C)cc2)cc1	-23%	2	1%	32µM*	0	0%
COc1cc(/C=C2/SC(=O)NC2=O)ccc1Oc1ccc([N+](=O)[O-])cc1[N+](=O)[O-]	?	-1	0%	25µM*	15	1%
C/C(=N/OC(=O)c1ccc(C)cc1)C(=O)c1ccc(Br)cc1	-8%	1	-2%	-5%	4	2%
CN(CC1CCOCC1)C(=O)CC1C(=O)NCCN1Cc1ccc(Cl)c(F)c1 (stereo not given)	12%	-42*	2%	0%	-2	3%
Cc1ccc(C)c(N2CCN(C(=O)Cn3cnc4nc5c(cc4c3=O)CCCC5)CC2)c1	nt	nt	-1%	nt	-8	nt
Cn1c(=O)c2c(ncn2Cc2ccc(Cl)cc2)n(C)c1=O	?	0	10%	23%	7	-2%
O=C(Nc1ccc2oc(-c3ccc(Br)cc3)nc2c1)c1cc2ccccc2o1	nt	nt	?	nt	-13	nt
CSc1nc(Sc2ccccc2Cl)c2ccccc2n1	6%	-77*	?	24%	8	-25%
Cc1ccc(S(=O)(=O)CC(=O)N(CCCN2CCOCC2)c2nc3c(F)cccc3s2)cc1	7%[15.4 µM]	-1	1%	-19%	?	0%
COC(=O)c1c(NC(NC(=O)C(C)(C)C)C(Cl)(Cl)Cl)sc2c1CCC2 (stereo not given)	?	-6	-1%	?	-81*	-1%
O=[N+]([O-])c1cc(-c2nc3nc4ccccc4nc3n2CCc2ccccc2)cc([N+](=O)[O-])c1	-1%[15.4 µM]	-2	-2%	35µM*	-8	?
S=C(Nc1ccccc1Cl)N1CCCCCC1	-10%[15.4 µM]	0	-4%	-8%	-7	0%
O=C(Nc1ccc(Nc2ccccc2)cc1)c1ccc(Br)o1	6%	-3	-1%	?	-68*	0%
N#Cc1ccc(-c2ccc(OCC(O)Cn3nnc4ccccc43)cc2)cc1 (stereo not given)	-5%	0	0%	32µM*	-5	-2%
Cc1nc(SCC(=O)N2CCN(C(=O)c3cccs3)CC2)c2c(C)c(C)sc2n1	?	2	17%	-30%	-64*	-4%
CCn1c(Cl)c(C=O)s/c1=N\S(=O)(=O)c1ccccc1	?	-3	4%	-26%	-87*	-2%
COc1cc(CN2CC(=O)N(c3ccccc3Cl)C2=S)cc(OC)c1OC	-16%	-3	0%	35µM*	-14	0%
CN(C)CCOC1=Cc2ccccc2Sc2ccc(Cl)cc21	nt	nt	nt	nt	-32	nt
O=C(c1ccc(CSc2nc3ccncc3[nH]2)cc1)N1CCN(c2cccc(Cl)c2)CC1	?	0	0%	35µM*	-10	2%
Cc1ccc(C(=O)O)cc1NC(=O)C1=CSCCO1	13%	-63*	0%	-4%	-110*	-1%
CCOc1ccc(N2C(=O)N(Cc3ccc(C)cc3C)c3ccccc3S2(=O)=O)cc1	nt	nt	1%	nt	-3	nt
O=C1CC(N2CCN(c3ccc(O)cc3)CC2)C(=O)N1Cc1cccs1 (stereo not given)	-96%	-4	0%	-5%	2	-3%
COc1cc(Cl)c(C)cc1NC(=O)c1c(C)oc2nc(C)nc(N3CCCC3)c12	nt	nt	0%	nt	-6	nt
O=C(NCCCN1CCCCCC1)c1ccc2c(c1)sc1nc(-c3ccccc3)cn12	nt	nt	1%	nt	-2	nt
COc1ccc(-c2cc(C)nc(SCC(=O)c3cccc([N+](=O)[O-])c3)n2)cc1	-25%	-46*	2%	-10%	14	-8%
CN(C)S(=O)(=O)N(CC(=O)NCCSCc1cccc(Cl)c1)c1ccccc1	nt	nt	-1%	nt	nt	nt
Cc1nn(-c2ccccc2)c(C)c1/C=N/n1c(-c2ccccc2Br)n[nH]c1=S	-26%[15.4 µM]	3	3%	-23%	-16	-1%
